Shown are actives, neighbours in structure and some others; about 19% of the full set was active somewhere.
ELG1 DNA repair – ELG1-dependent DNA repair inhibition | HEK293T ELG1-luciferase reporter, luminescence, 16 h; DNA damage induced by 5-fluorouridine | Potency, µM (titrated, usually from 46.1 µM), for the others: at the top dose activity change, negative = inhibition, most hits filed as inhibitors | 330,000 tested, 2.3% active | AID 504467; note: potency is the fitted concentration of half-maximal effect; nearly all actives have a fitted effect of over 55% in size
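Luminescence from the luciferase reporter, measured 30 min after ONE-Glo reagent at room temperature, was the read-out. Beforehand, 2,000 cells per well were exposed for 16 hr at 37 °C to 5-fluorouridine together with compound or vehicle.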
HT1080 IDH1KD tx – HT-1080 IDH1 knockdown cell toxicity (counter line); Potency, µM (titrated, usually from 46.1 µM), for inactives: top-dose activity, negative = toxicity, most hits filed as cytotoxic; HT-1080 IDH1 knockdown viability, ATP luminescence, 48 h; AID 686971; 360,000 tested, 2% active;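 note: potency is the fitted concentration of half-maximal effect; 0% = DMSO wells and -100% = cell-free medium wells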
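Knockdown cells (IDH1KD HT-1080) received compounds 2 h after plating at 750 cells/well and were kept 48 h at 37 °C in 5% FBS RPMI. A CellTiter-Glo luminescence read gave % activity for curve fitting.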
HT1080-NT tox – kills 2HG-producing HT-1080-NT fibrosarcoma cells; 360,000 tested, 1.6% active; Potency, µM (highest dose often 46.1 µM), inactives show at the top dose activity, negative = less viability, most hits filed as cytotoxic; HT-1080-NT fibrosarcoma viability, CellTiter-Glo ATP luminescence, 48 h; AID 686970;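 note: NT is the 2HG producing partner of a matched IDH1 knockdown line; potency is the fitted concentration of half-maximal effect; 0% = DMSO-treated cells and -100% = media-only wells without cells; nearly all actives have a fitted effect of over 55% in size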
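HT-1080-NT; 750 cells/well; 5% FBS RPMI; 48 h compound, 37 degrees C; CellTiter-Glo luminescence; curve fitting and curve-class assignment.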
DT40 TDP1 CPT – growth inhibition of DT40 Tdp1-/-;hTDP1 cells with camptothecin (screen for TDP1 inhibitors). chicken DT40 Tdp1-/-;hTDP1 cells + 20 nM CPT, ATP luminescence, 48 h. 420,000 tested, 12% active. Potency, µM (titrated, usually from 46.2 µM), without a hit: at the highest dose activity change, negative = growth inhibition, most hits filed as inhibitors; note: potency is the fitted concentration of half-maximal effect; nearly all actives have a fitted effect of over 55% in size
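Chicken DT40 Tdp1-/- cells stably complemented with human TDP1 were seeded at 400 cells/well in medium containing 20 nM camptothecin, exposed to pin-transferred compounds, and grown at 37 °C for at least 48 hr. Viability was read as ATP luminescence.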
IL1B secr inh – inflammasome signaling inhibition, IL-1 beta readout; THP-1 LPS/ATP IL-1B secretion, AlphaLISA, 16 h; stronger effect = lower value; activity change, % at 57.5 µM; 360,000 tested, 4.7% active; AID 743279; in the data active = activity change below about -50%; inconclusive = mostly about -30% to -49%
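THP-1 cells pretreated 1 hr with compounds (up to 57.5 uM final), then stimulated with LPS (250 ng/mL final) plus ATP (1.25 mM final); secreted IL-1B measured by AlphaLISA after 16 hr, decreased signal indicating inhibition.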
TDP1 cell noCPT – qHTS for Inhibitors of human tyrosyl-DNA phosphodiesterase 1 (TDP1): qHTS in cells in absence of CPT; DT40 Tdp1-/- hTDP1 cells, no CPT, ATP luminescence, 48 h; Potency, µM (titrated, usually from 46.2 µM), for the others: top-dose activity change, negative = growth inhibition, actives largely listed as inhibitors; 420,000 tested, 15% active; note: potency is the fitted concentration of half-maximal effect; nearly all actives have a fitted effect of over 55% in size
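Luminescent ATP content (CellTiter-Glo) served as the growth readout. Knockout chicken DT40 cells expressing human TDP1 were exposed to compounds without camptothecin for a minimum 48 hr at 37 °C.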
* hit, by the source's call; ? = inconclusive; / = no result shown. Unless noted, calls come from the whole dose curve; as a rule, active = well fitted curve in the direction sought with a large enough effect; inconclusive = small, poorly fitted or top-dose-only effect, or another doubt; inactive = no such curve, though single readings can be large; an effect the other way counts as inactive or inconclusive. Unless noted, % is set by controls: 0 for no effect and ±100 for the full control effect.

SMILES | ELG1 DNA repair | HT1080 IDH1KD tx | HT1080-NT tox | DT40 TDP1 CPT | IL1B secr inh | TDP1 cell noCPT
Cn1c(=O)n(-c2ccc3c(c2)OCO3)c2nc(-c3ccccc3)nc(C(N)=O)c21 | / | / | / | -0.9% | / | ?
CCN(C(=O)CCc1ccccc1)C1CCCCC1 | -1.2% | 5.9% | 10.7% | ? | -12.5 | ?
Cc1cc(C)c(S(=O)(=O)Nc2nnc(C3CCCCC3)s2)c(C)c1 | 14.7% | -8.9% | -8.0% | -25.4% | 0.0 | 11.8%
Cc1ccc(-c2ccc(CN3C(CC(C)C)C(=O)N(Cc4cn(CCC5OCCCO5)nn4)CCS3(=O)=O)cc2)cc1 (stereo not drawn) | / | ? | ? | 18.4µM* | -7.0 | 20.6µM*
O=C(C[C@H]1CC[C@@H](NC(=O)C2CC2)[C@@H](CO)O1)NCc1ccccc1Cl | / | 12.7% | 17.7% | -14.8% | 35.3 | -6.8%
CCOc1ccc(NC(=O)c2sc3nc(C)nc(N4CCOCC4)c3c2C)cc1 | 13µM* | -8.9% | -10.3% | -3.1% | -52.9* | ?
Cc1c(CCOC(=O)c2ccc(Cl)cc2Cl)sc[n+]1CC(=O)c1ccc(Br)cc1 | ? | -23.6% | -1.9% | ? | ? | 18.4µM*
CCc1ccc(C2=CC(c3c(F)cccc3Cl)n3c(nc4ccccc43)N2)cc1 (stereo not drawn) | / | / | / | 18.4µM* | / | 7.31µM*
O=[N+]([O-])c1cccc(COc2cccc(CO)c2)c1 | / | 17.2% | 22.7% | -2.5% | -12.6 | -3.2%
COc1ccc(NC(=O)C2Cc3c(-c4cccc(C(C)=O)c4)ccnc3O2)cn1 (stereo not drawn) | / | 3.26µM* | ? | 2.59µM* | 59.2 | 2.91µM*
CC1(C)C(=O)N(CCN2CCC(C(=O)c3ccc(F)cc3)CC2)c2ccccc21 | ? | -22.3% | -9.0% | 13µM* | -3.2 | 14.6µM*
O=C(CCSc1nc(-c2ccco2)cc(C(F)(F)F)n1)N1CCCc2ccccc21 | -11.9% | -3.3% | -17.7% | ? | 29.1 | 16.4µM*
Cc1ccc(-c2nn3c(C)nnc3s2)cc1NC(=O)c1ccc(-c2cccc(Cl)c2)o1 | 18.4µM* | ? | ? | 23.1µM* | 104.3 | 18.4µM*
O=S(=O)(c1ccccc1)N1CCC2(CCN(c3ccncc3)CC2)CC1 | / | / | / | 11.6µM* | / | 13µM*
CC(=O)c1c(C)[nH]c(C(=O)COC(=O)c2cc(C)oc2C)c1C | -18.0% | -10.9% | -2.5% | ? | ? | 2.59µM*
Cc1nc(CSc2n[nH]c(=O)n2-c2cccc(F)c2)cs1 | -4.5% | 9.8% | 5.5% | 10.4% | 15.8 | -1.0%
CC(=O)Nc1ccc(NC(=O)C2Cc3c(-c4cccc(NC(C)=O)c4)ccnc3O2)cc1 (stereo not drawn) | / | 22.8% | 0.3% | -13.0% | -24.6 | -14.1%
COCCNC(=O)c1cnn2c(C(F)F)cc(-c3ccccc3)nc12 | ? | 0.2% | -4.0% | ? | 1.6 | 20.6µM*
CC(C)C[C@@H](CN)NC(=O)c1nc[nH]c1C(=O)N[C@@H](CC(C)C)C(=O)CNC[C@H](C)NC(=O)c1nc[nH]c1C(=O)N[C@@H](C)C(=O)O | / | -2.3% | 3.6% | -13.7% | -10.6 | -7.5%
COc1ccc(CN(C)C(=O)c2ccc(Cl)c(S(=O)(=O)NCc3cccnc3)c2)cc1F | ? | -4.4% | -3.1% | ? | 14.3 | ?
COc1cccc(CNC(=O)C(C(=O)NCc2cccc(OC)c2)c2ncc(C(F)(F)F)cc2Cl)c1 | ? | -22.3% | -4.6% | ? | 24.1 | ?

Source: PubChem BioAssay (National Center for Advancing Translational Sciences (NCATS))
